Assay results taken from PubChem BioAssay (NCI).
The panel holds about 79,000 compounds, 15% with a hit somewhere; the sample as a whole holds those more often. The source made the active and inactive calls. No stated cut-off is given here; in the data, active means growth inhibition above about 70%; inactive means the rest.

Experiments:
[1] = NCI Yeast Anticancer Drug Screen. Data for the rad52 strain (AID 147);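 further: 0% = growth of vehicle-treated control cultures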; conditions: S. cerevisiae rad52 mutant growth inhibition, hits give high values
Method in brief: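 The repair-mutant yeast strain was incubated with compounds, then growth was read and inhibition derived relative to vehicle.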

[2] = NCI Yeast Anticancer Drug Screen. Data for the wt1 strain (AID 149);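 further: 0% = growth of vehicle-treated wt1 cultures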; conditions: S. cerevisiae wt1 strain (SPY 50644) growth inhibition, hits give high values
Method in brief: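 wt1 yeast, compound-treated; % growth inhibition vs vehicle control.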

[3] = NCI Yeast Anticancer Drug Screen. Data for the rad50EPP+ strain (AID 151);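 further: 0% = growth of vehicle-treated control cultures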; conditions: S. cerevisiae rad50 mutant strain, hits give high values
Method in brief: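 Vehicle-normalised growth inhibition; rad50EPP+ yeast strain, altered in DNA damage repair, compound-treated.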

[4] = NCI Yeast Anticancer Drug Screen. Data for the rad50 strain (AID 155);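 further: 0% = growth of vehicle-only cultures of the same strain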; conditions: S. cerevisiae rad50 strain growth inhibition, hits give high values
Method in brief: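 Genetically altered yeast (DNA repair pathway); compound treatment; growth inhibition vs vehicle ctrl.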

[5] = NCI Yeast Anticancer Drug Screen. Data for the mec2-1 strain (AID 157); conditions: S. cerevisiae mec2-1 strain, hits give high values
Method in brief: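 Mutant yeast (mec2-1) grown with compound; growth inhibition relative to vehicle control reported.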

[6] = NCI Yeast Anticancer Drug Screen. Data for the rad14 strain (AID 159);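 further: 0% = growth of vehicle-treated control cultures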; conditions: S. cerevisiae rad14 strain growth inhibition, hits give high values
Method in brief: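 Test compounds were applied to a repair-deficient yeast strain. Its growth was then compared with that of cultures given vehicle alone, and inhibition was expressed relative to those controls.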

[7] = NCI Yeast Anticancer Drug Screen. Data for the sgs1 mgt1 strain (AID 161);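 further: 0% = growth of cultures given vehicle only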; conditions: S. cerevisiae sgs1 mgt1 strain, hits give high values
Method in brief: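 Growth of a repair-deficient yeast mutant was monitored after compound treatment and expressed as inhibition relative to vehicle-treated cultures.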

[8] = NCI Yeast Anticancer Drug Screen. Data for the CLN2oe strain (AID 163);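 further: 0% = growth of vehicle-only control cultures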; conditions: S. cerevisiae CLN2oe strain, hits give high values
Method in brief: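 Compounds are applied to yeast harbouring a defined cell-cycle control change; reduced growth compared with vehicle-treated controls gives the value.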

[9] = NCI Yeast Anticancer Drug Screen. Data for the cln2 rad14 strain (AID 165);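 further: 0% = growth equal to vehicle treated cultures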; conditions: S. cerevisiae cln2 rad14 strain, hits give high values
Method in brief: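 Readout is yeast growth inhibition versus vehicle-treated controls, using a strain with cln2 and rad14 alterations exposed to compound.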

[10] = NCI Yeast Anticancer Drug Screen. Data for the bub3 strain (AID 167); conditions: S. cerevisiae bub3 mutant strain, hits give high values
Method in brief: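 Yeast carrying a defined mutation is treated with each compound, and growth is compared with that of vehicle-exposed cells to give inhibition.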

[11] = NCI Yeast Anticancer Drug Screen. Data for the wt2 strain (AID 169);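 further: 0% = growth of vehicle-treated yeast cultures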; conditions: S. cerevisiae wt2 strain growth inhibition, hits give high values
Method in brief: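 Against vehicle-treated controls, the growth of yeast exposed to each compound was compared, and the inhibition was recorded.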

[12] = NCI Yeast Anticancer Drug Screen. Data for the mlh1 strain (AID 171);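 further: 0% = growth of vehicle-treated control cultures of the same strain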; conditions: S. cerevisiae mlh1 strain growth inhibition, hits give high values
Method in brief: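 Measured: yeast growth. Reference: vehicle-treated controls. Organism: strain with a defined alteration affecting DNA damage repair or cell cycle control, treated with compound.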

[13] = NCI Yeast Anticancer Drug Screen. Data for the sgs1 strain (AID 173);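 further: 0% = growth of vehicle-only control cultures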; conditions: S. cerevisiae sgs1 mutant, hits give high values
Method in brief: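 Each compound was added to cultures of the altered yeast strain. Growth was recorded, and inhibition was derived by comparison with vehicle controls.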

[14] = NCI Yeast Anticancer Drug Screen. Data for the mlh1 rad18 strain (AID 175); conditions: S. cerevisiae mlh1 rad18 strain growth inhibition, hits give high values
Method in brief: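 Genetically defined yeast (DNA repair-deficient) exposed to compounds; growth inhibition determined relative to vehicle.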

[15] = NCI Yeast Anticancer Drug Screen. Data for the rad18 strain (AID 177); conditions: S. cerevisiae rad18 mutant growth inhibition, hits give high values
Method in brief: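 Vehicle-treated cultures served as the baseline for scoring compound-induced growth inhibition in DNA-repair-mutant yeast.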

[16] = at 5.0 µM (retest, dose inferred, filed as 0.5)
[17] = at 50.0 µM (retest, dose inferred, filed as 5.0)

Measured: growth inhibition

CC(=O)N1C(=O)/C(=C\C(=O)c2ccc([N+](=O)[O-])cc2)c2ccccc21
inactive: [1]; at 1.2 µM -14% | [1]; at 3.7 µM 18% | [1]; at 11.0 µM 53% | [2]; at 1.2 µM -10% | [2]; at 3.7 µM -15% | [2]; at 11.0 µM 21% | [3]; at 1.2 µM -12% | [3]; at 3.7 µM 35% | [3]; at 11.0 µM 4% | [4]; at 1.2 µM 0% | [4]; at 3.7 µM -8% | [4]; [16] 41% | [4]; at 11.0 µM 34% | [5]; at 1.2 µM -10% | [5]; at 3.7 µM 13% | [5]; [16] 60% | [5]; at 11.0 µM 28% | [6]; at 1.2 µM -8% | [6]; at 3.7 µM 9% | [6]; at 11.0 µM 31% | [7]; [16] 46% | [8]; at 1.2 µM -31% | [8]; at 3.7 µM 4% | [8]; at 11.0 µM 28% | [8]; at 33.0 µM 51% | [9]; [16] 25% | [9]; [17] 66% | [10]; at 1.2 µM -33% | [10]; at 3.7 µM -11% | [10]; [16] 12% | [10]; at 11.0 µM 22% | [11]; at 1.2 µM 29% | [11]; at 3.7 µM 55% | [12]; at 1.2 µM -8% | [12]; at 3.7 µM 14% | [12]; at 11.0 µM 67% | [13]; at 1.2 µM -13% | [13]; at 3.7 µM 27% | [13]; at 11.0 µM 66% | [15]; at 1.2 µM 1% | [15]; at 3.7 µM 26% | [15]; at 11.0 µM 61%
active: [1]; at 33.0 µM 92% | [1]; at 100.0 µM 97% | [2]; at 33.0 µM 77% | [2]; at 100.0 µM 97% | [3]; at 33.0 µM 89% | [3]; at 100.0 µM 95% | [4]; at 33.0 µM 93% | [4]; [17] 98% | [4]; at 50.0 µM 85.5% | [4]; at 100.0 µM 95% | [5]; at 33.0 µM 91% | [5]; [17] 98% | [5]; at 50.0 µM 89.5% | [5]; at 100.0 µM 97% | [6]; at 33.0 µM 86% | [6]; at 100.0 µM 97% | [7]; [17] 98% | [7]; at 50.0 µM 88.8% | [8]; at 100.0 µM 96% | [9]; at 50.0 µM 84.5% | [10]; at 33.0 µM 95% | [10]; [17] 96% | [10]; at 50.0 µM 86.8% | [10]; at 100.0 µM 96% | [11]; at 11.0 µM 93% | [11]; at 33.0 µM 98% | [11]; at 100.0 µM 98% | [12]; at 33.0 µM 95% | [12]; at 100.0 µM 97% | [13]; at 33.0 µM 96% | [13]; at 100.0 µM 96% | [14]; [16] 72% | [14]; [17] 98% | [14]; at 50.0 µM 85.7% | [15]; at 33.0 µM 90% | [15]; at 100.0 µM 97%

CC(C)(C)c1ccc(O)c(C(c2ccc([N+](=O)[O-])cc2)c2cc(C(C)(C)C)ccc2O)c1
inactive: [1]; at 1.2 µM 29% | [1]; at 3.7 µM 24% | [1]; at 11.0 µM 57% | [2]; at 1.2 µM -2% | [2]; at 3.7 µM -4% | [2]; at 11.0 µM 42% | [3]; at 1.2 µM 7% | [3]; at 3.7 µM -8% | [3]; at 11.0 µM -24% | [3]; at 33.0 µM -14% | [3]; at 100.0 µM -10% | [4]; at 1.2 µM 19% | [4]; at 3.7 µM 14% | [4]; [16] 21% | [4]; at 11.0 µM 61% | [5]; at 1.2 µM -1% | [5]; at 3.7 µM 14% | [5]; [16] 7% | [5]; at 11.0 µM 57% | [6]; at 1.2 µM -9% | [6]; at 3.7 µM -24% | [6]; at 11.0 µM 14% | [7]; [16] 29% | [7]; at 50.0 µM 29.1% | [8]; at 1.2 µM 2% | [8]; at 3.7 µM 19% | [8]; at 11.0 µM 38% | [9]; [16] 43% | [10]; at 1.2 µM 9% | [10]; at 3.7 µM 16% | [10]; [16] 33% | [10]; at 11.0 µM 53% | [11]; at 1.2 µM -16% | [11]; at 3.7 µM -19% | [11]; at 11.0 µM 46% | [12]; at 1.2 µM 12% | [12]; at 3.7 µM 6% | [12]; at 11.0 µM 29% | [13]; at 1.2 µM 22% | [13]; at 3.7 µM 13% | [13]; at 11.0 µM 40% | [14]; [16] 36% | [15]; at 1.2 µM 21% | [15]; at 3.7 µM 41% | [15]; at 11.0 µM 57%
active: [1]; at 33.0 µM 79% | [1]; at 100.0 µM 84% | [2]; at 33.0 µM 81% | [2]; at 100.0 µM 90% | [4]; at 33.0 µM 85% | [4]; [17] 88% | [4]; at 50.0 µM 84.3% | [4]; at 100.0 µM 92% | [5]; at 33.0 µM 85% | [5]; [17] 94% | [5]; at 50.0 µM 89% | [5]; at 100.0 µM 92% | [6]; at 33.0 µM 71% | [6]; at 100.0 µM 90% | [7]; [17] 93% | [8]; at 33.0 µM 80% | [8]; at 100.0 µM 91% | [9]; [17] 93% | [9]; at 50.0 µM 82.8% | [10]; at 33.0 µM 88% | [10]; [17] 94% | [10]; at 50.0 µM 84.2% | [10]; at 100.0 µM 92% | [11]; at 33.0 µM 81% | [11]; at 100.0 µM 83% | [12]; at 33.0 µM 90% | [12]; at 100.0 µM 93% | [13]; at 33.0 µM 82% | [13]; at 100.0 µM 93% | [14]; [17] 93% | [14]; at 50.0 µM 80.2% | [15]; at 33.0 µM 70% | [15]; at 100.0 µM 88%
